Source: PubChem BioAssay
Compounds with a hit are over-represented: about 14% of the library has one in this group of screens.
HCMV inh: qHTS Assay for inhibitors of the human cytomegalovirus (HCMV) | 4.5% of 410,000 active | activity change, negative = inhibition, % at 57.5 µM | HFF cells, HCMV-luciferase reporter, 72 h; stronger effect = lower value; in the data active = activity change below about -60%; inconclusive = no clear call, values can overlap the other calls; inactive = above about -39%
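After 16 h attachment at 37C, HFF cells received test compound and HCMV-luciferase (1 PFU/cell); reporter luminescence read 72 h later, data normalized against buffer-only and known inhibitor Salinomycin.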
Marburg entry inh: qHTS for inhibitors of binding or entry into cells for Marburg Virus; Marburg virus pseudotyped entry inhibition, cell reporter; AID 540276, 2011; 1.8% of 300,000 active; Potency, µM (highest dose often 37.8 µM), actives largely listed as inhibitors; calls by dose curve; tested in HEK293 cells
HCV inhibitor: qHTS Assay for Inhibitors of Hepatitis C Virus (HCV); AID 651820, 2012; Huh7.5.1 HCVcc-Cre infection, luciferase reporter, 44 h; Potency, µM (series often up to 41.8 µM), most hits filed as inhibitors; 3.4% of 340,000 active
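Seed cells (1,000/well) for 4 h; treat with compound and infect with HCVcc-Cre, moi about 0.5. Incubate 44 h, then detect luciferase activity.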
Pf growth 96h: Primary qHTS for delayed death inhibitors of the malarial parasite plastid, 96 hour incubation. 6.9% of 320,000 active. Potency, µM (doses to about 28.7 µM), most hits filed as inhibitors. P. falciparum luciferase reporter growth, 96 h
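96 h incubation, 37 C, 5% CO2, of luciferase-reporter P. falciparum-infected RBCs (2% hematocrit, 0.05% parasitemia final) with test compounds; endpoint luminescence.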
Pf growth 48h: Primary qHTS for delayed death inhibitors of the malarial parasite plastid, 48 hour incubation; P. falciparum luciferase growth in erythrocytes, 48 h; Potency, µM (titrated, usually from 28.7 µM), actives largely listed as inhibitors; 5.9% of 310,000 active; AID 504832, 2011
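Read-out is firefly luciferase luminescence from an integrated reporter in P. falciparum, so falling signal marks reduced parasite growth. Infected erythrocytes were at 2% hematocrit and 0.1% parasitemia (final) in Albumax-supplemented RPMI 1640.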
LASV entry inh: qHTS for Inhibitors of binding or entry into cells for Lassa Virus; 1.2% of 300,000 active; AID 540256, 2011; Lassa virus pseudotype entry inhibition, cell reporter; Potency, µM (doses to about 37.9 µM), actives largely listed as inhibitors; calls by dose curve; tested in HEK293 cells; note: nearly all actives have a fitted effect of over 50% in size
Numbers stand for hits; - = inactive; ? = inconclusive; . = not tested or not shown; [ ] = another dose, or the depositor's remark. Unless noted, calls come from the whole dose curve; as a rule, active = well fitted inhibition curve with a large enough effect; inconclusive = small, poorly fitted or top-dose-only effect, or another doubt; inactive = no such curve, though single readings can be large or run the other way.

SMILES | HCMV inh | Marburg entry inh | HCV inhibitor | Pf growth 96h | Pf growth 48h | LASV entry inh
C[C@]12CC[C@@H]3c4ccc(O)cc4CC[C@H]3[C@@H]1CC[C@@H]2OC(=O)CCC(=O)O | -100 | - | -[8.37 µM] | - | - | -
COc1ccc(NC(=O)Nc2ccc(Cc3ccncc3)cc2)cc1OC | - | - | ? | 5.22µM | ? | -
O=C(CC1C(=O)NCCN1Cc1c(F)cccc1Cl)NCCCOc1cccnc1 (stereo not drawn) | - | . | - | 15µM | - | .
CC(=O)N1c2ccccc2C(=O)C1N(C)c1ccc(C)cc1 (stereo not drawn) | - | ? | - | - | - | -
Cc1ccc(NC(=O)c2cccc(NC(=O)CC3SC(N4CCCCC4)=NC3=O)c2)nc1 (stereo not drawn) | - | - | ? | ? | - | -
Cc1ccc(N(C(=O)c2csnn2)C(C(=O)NC2CCCCC2)c2ccccn2)c(C)c1 (stereo not drawn) | -62 | - | - | - | - | -
Clc1cccc(-c2nc(-c3ccccn3)no2)c1 | - | ? | - | 7.4µM | - | 1.8µM
CC(C(=O)N1CCCCC1)N1CCN(S(=O)(=O)c2ccc(Cl)cc2)CC1 (stereo not drawn) | - | . | - | ? | ? | .
O=C(NCCCN1CCCC1=O)c1ccc2c(c1)NC(=O)c1ccccc1S2 | - | . | - | - | . | .
Cc1nn(C2CCS(=O)(=O)C2)c2nc(C3CC3)cc(C(=O)Nc3cccc(C#N)c3)c12 (stereo not drawn) | - | - | ? | ? | ? | -
OCCN=C1CCCc2c1[nH]c1ccc(Br)cc21 | - | - | 5.6µM | - | - | -
O=C1c2ccccc2CC1Sc1nnc(-c2ccccn2)o1 (stereo not drawn) | - | ? | - | 13.1µM | ? | ?
CN(C)S(=O)(=O)c1ccc(Cl)c(C(=O)Nc2cccc([N+](=O)[O-])c2)c1 | -65 | . | 11µM | - | ? | .
Cc1ccc2occ(CC(=O)N3CCN(c4cccc(Cl)c4)CC3)c2c1 | -71 | - | . | . | . | -
O=C(Cc1ccc(Cl)cc1)Nc1ccc2oc(-c3ccccc3)nc2c1 | - | . | . | . | . | -
CC(C)N(C(=O)Cn1cc(S(=O)(=O)Cc2ccc(Cl)cc2)c2ccccc21)C(C)C | - | . | . | . | . | -
Cc1ccc(OCc2nnc(SCC(=O)Nc3cccc4ccccc34)n2-c2ccccc2)cc1 | - | 12.6µM | ? | 13.1µM | ? | ?
CCc1ccc(S(=O)(=O)c2cn(Cc3ccccc3)c3cc(N4CCCC4)c(F)cc3c2=O)cc1 | - | . | . | . | . | -
Cc1nc(C(=O)NCCCO)cc2c1[nH]c1ccccc12 | - | . | ? | - | - | .
O=C(Nc1ccc(N2CCOCC2)cc1)c1cn2ccccc2n1 | - | ? | - | - | - | 7.9µM
c1ccc(-c2cc3nc(NCc4cccs4)nc(NCc4ccc5occc5c4)c3s2)cc1 | - | . | . | . | . | .
Cc1cc(C(=O)CSc2nnc3ccccn23)c(C)n1-c1ccccc1 | -72 | 0.32µM | - | - | - | 0.89µM
O=C(c1nn(Cc2ccccc2)c(=O)c2ccccc12)N1CCN(C/C=C/c2ccccc2)CC1 | - | ? | ? | 7.38µM | 11.7µM | ?
COc1ccc(C(CNC(=O)c2ccc(-c3nc4ccccc4s3)o2)N2CCCC2)cc1 (stereo not drawn) | ? | . | ? | 10.4µM | 7.38µM | .
Cc1ccc(Nc2cc(-n3nc(C)cc3C)ncn2)c(C)c1 | - | - | ? | - | ? | -
SMILES | HCMV inh | Marburg entry inh | HCV inhibitor | Pf growth 96h | Pf growth 48h | LASV entry inh
CCOc1cc(C(=O)N2CCN(C/C=C/c3ccccc3)CC2)cc(OCC)c1OCC | - | ? | - | 5.22µM | . | -
COc1ccc2cc(C(=O)NCc3ccc4c(c3)CCN4C(=O)c3ccc(F)cc3)[nH]c2c1 | - | . | . | . | . | -
Fc1ccc2[nH]c3c(N4CCc5ccccc5C4)ncnc3c2c1 | - | ? | 5µM | 1.9µM | 2.9µM | ?
Cc1sc2c(c1C)c(=O)n(-c1ccc(Cl)cc1)c(=O)n2Cc1cc(=O)n2cc(Br)ccc2n1 | - | - | . | . | . | -
COc1cc(C(=O)NC2CCCc3ccccc32)ccc1OCC(=O)Nc1ccc(F)cc1 (stereo not drawn) | - | ? | - | 13µM | ? | ?
COc1ccc(CC(=O)NNC(=S)Nc2ccccc2)cc1Cl | -69.9 | - | - | ? | - | -
O=C(CC1C(=O)NCCN1Cc1cccc(Oc2ccccc2)c1)NCCc1ccccn1 (stereo not drawn) | - | ? | - | - | ? | 6.3µM
O=C(O)C1CSC(c2ccccc2Cl)N1C(=O)c1ccc(Cl)cc1 (stereo not drawn) | -61 | ? | - | - | - | -
Cc1ccc(-c2nc3cnccn3c2Nc2ccccc2)o1 | - | . | - | - | . | .
CCC(CC)C(=O)Nc1nnc(SCc2cc(=O)c3ccccc3[nH]2)s1 | - | . | . | . | . | -
Cc1ccc(N(Cc2ccccc2)C(=O)c2ccc(Cl)c(S(=O)(=O)N3CCOCC3)c2)cc1 | - | ? | ? | 9.28µM | 13.1µM | ?
O=C(C[C@@H]1CC[C@H](NS(=O)(=O)c2ccccc2F)[C@@H](CO)O1)NCCCN1CCOCC1 | - | . | . | . | . | .
Cc1cc(NC(=O)n2ncc3c(C)cccc32)ccc1Br | - | - | . | . | . | -
CC(C)NC(=O)c1ccc(-c2ccc(Cl)c(C(F)(F)F)c2)o1 | - | - | - | 3.3µM | . | -
N#Cc1c(Nc2ccccc2)c(/C=N/N=C/c2ccccc2)c[nH]c1=O | - | - | ? | ? | - | -
CCCC(=O)Nc1ccc(C2C(=O)c3ccccc3C2=O)cc1 | - | ? | 5µM | - | - | -
O=c1n(Cc2ccccc2Cl)c2sc3c(c2c2ncnn12)CCCC3 | - | - | - | - | ? | -
CS(=O)(=O)Cc1cc(Sc2ccccc2)nc(-c2ccncc2)n1 | - | ? | 3.2µM | - | - | -
CC1CCc2noc(NC(=O)c3ccccc3[N+](=O)[O-])c2C1 (stereo not drawn) | - | - | . | . | . | -
O=C(Nc1cccc(Cl)c1)c1ccc(F)c(S(=O)(=O)N2CCC3(CC2)OCCO3)c1 | - | . | . | . | . | ?
CC(=O)N1c2ccc3ccccc3c2C2C=CCC2C1c1ccc(Br)cc1 (stereo not drawn) | . | - | - | - | 5.9µM | -
O=C(/C=C/c1cn(CC(O)CN2CCOCC2)c2ccccc12)c1cccs1 (stereo not drawn) | . | . | . | ? | 6.57µM | .
CCOC(=O)c1cccc(C2=CC(=O)C[C@H](c3ccc(Cl)cc3)C2)c1 | - | . | ? | ? | 13µM | .
O=C(Nc1nc2ccccc2n1Cc1ccccc1)c1ccc(COc2ccccc2[N+](=O)[O-])o1 | - | ? | ? | ? | 1.85µM | -
CCn1c(C)c(C)c2cc(C(=O)NCCc3ccco3)ccc21 | - | . | 15.8µM | - | ? | .
COc1cccc(-c2nc(-c3ccc4c(c3)NC(=O)CO4)cs2)c1 | - | ? | 14µM | - | - | -
O=C(NCc1cccnc1)Nc1cccc(NC(=O)NCc2cccnc2)c1 | - | - | - | . | - | -
O=C1C=C(c2cc(F)ccc2F)C[C@@H](c2ccc(F)cc2)C1 | ? | . | - | ? | 2.3µM | .
Cc1ccc(C(=O)NNC(=O)CCC(=O)NCc2ccccc2)cc1Br | - | . | - | - | - | .
CCCn1c(=O)c2sccc2n2c(CCCC(=O)NC3CCCCC3)nnc12 | - | . | . | . | . | -
